According to PubChem BioAssay (EPA / NIEHS):
Calls of active or inactive are those of the source. The calls were made as follows: active = hit-call score of the fitted dose curve at least 0.9, where 1 is the maximum; inactive = score below 0.9.

Test: CCTE_Shafer_MEA_acute_cross_correlation_area: CCTE's Neural Acute Assay for Area of Cross Correlation, Shafer Lab (AID 2284024);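 also: curves fitted for loss of cross-correlation area so actives lower synchrony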
Description: CCTE_Shafer_MEA_acute assay is conducted using Axion Biosystems 48 well microelectrode array (MEA) plates and Maestro recording system. Each well of the MEA plate contains a grid of 16 microelectrodes embedded in the culture surface. Electrically active cells, such as neurons, can be cultured over the electrodes, and electrical activity in these cells can be recorded extracellularly. The spontaneous firing of neurons is captured from each electrode on a microsecond timescale providing both temporally and spatially precise data. […] The CCTE_Shafer_MEA_acute assay uses primary cultures of rat cortical neurons. As these cultures mature over time, neural networks develop functional activity and form cohesive networks in which electrical activity can be highly coordinated. Baseline 40-minute recordings are made on days post-plating 13 or 15, followed by a secondary 40-minute recording after chemical exposure.CCTE_Shafer_MEA_acute_cross_correlation_area is a component of the CCTE_Shafer_MEA_acute assay. It measures the area under the well-wide pooled inter-electrode cross-correlation of action potential firing (not normalized to auto-correlations) within a window centered around 0 for the phase lag during a recording in a microelectrode array (MEA) using Axion Biosystems Maestro 768 channel amplifier with the AxIS adaptive spike detector. The recordings before and after chemical treatment are used to calculate a percent change in the cross correlation area in each well.Data from the assay component CCTE_Shafer_MEA_acute_cross_correlation_area was analyzed into 1 assay endpoint. This assay endpoint, CCTE_Shafer_MEA_acute_cross_correlation_area, was analyzed in the negative analysis fitting direction relative to DMSO as the negative control and baseline of activity. Using a type of functional reporter, gain or loss-of-signal activity can be used to understand electrical activity.
Spontaneous activity in the cortical cultures was recorded using an Axion Biosystems Maestro 768 channel amplifier and Axion Integrated Studios (AxIS) v1.8 (or later) software. The amplifier recorded from all channels simultaneously (gain = 1200 x; sampling rate = 12.5 kHz/channel): raw signals were filtered with a Butterworth band-pass filter (300-5000 Hz), which filters out slower local field potentials leaving only fast potentials, i.e., "spikes", arising from extracellular currents associated with action potentials (Pine 2006; Wheeler and Nam 2011). On-line spike detection of filtered signals was conducted with the AxIS adaptive spike detector, using a threshold of 8x the root mean squared (rms) noise on each channel. Any electrodes with rms noise levels greater than 5 uV were grounded (e.g., no data were recorded). Once grounded, an electrode was grounded for the duration of the experiment. All recordings were conducted at 37 C. Wells were deemed usable if on the day of the exposure >/= 10 electrodes were active (defined as >/= 5 spikes/min). On DIV 13 or 15, a minimum of three wells from one cortical culture preparation were treated with each compound (0.03-40 uM). Prior to recording baseline activity, each mwMEA plate was placed in the Maestro at 37 C and allowed to sit for 20 min while firing rates stabilized. Baseline activity (40 min) was recorded before the addition of each compound. An additional 40 min of spontaneous activity was recorded in the presence of each compound. Changes in network parameters relative to baseline were assessed following compound treatment.

| SMILES | outcome | AC50 |
| --- | --- | --- |
| OCC(CO)(CBr)CBr | inactive | – |
| CCCCCCCCCCCC | inactive | – |
| N=C(N)c1ccc(OCCCCCOc2ccc(C(=N)N)cc2)cc1 | inactive | – |
| CN(C)CCOC(c1ccccc1)c1ccccc1 | inactive | – |
| O=C(CCCN1CCC(O)(c2ccc(Cl)cc2)CC1)c1ccc(F)cc1 | inactive | – |
| CCCCC=O | inactive | – |
| CC(=O)Nc1ccc(O)cc1 | inactive | – |
| CCCCc1oc2ccccc2c1C(=O)c1cc(I)c(OCCN(CC)CC)c(I)c1 | inactive | – |
| Oc1ccc(Cc2ccccc2O)cc1 | – | 8.12 nM (active) |
| O=C1NS(=O)(=O)c2ccccc21 | – | 9.62 nM (active) |
| CCC(C)c1ccccc1O (configuration not stated) | inactive | – |
| Oc1c(Cl)cc(Cl)cc1Sc1cc(Cl)cc(Cl)c1O | inactive | – |
